{"source": "PubChem BioAssay AID777", "about": "(Sanford-Burnham Center for Chemical Genomics, 2007)", "note": "The campaign covered roughly 96,000 compounds. About 19,000 (20%) were called active. These entries were drawn from the full list. Values without a mark were called inactive.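 How the source made its calls: active means blocking of liver enzyme CYP2C9 beyond about 50% at 5 µM (limit read from the data); inactive means the rest.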", "data": [{"target": "Cytochrome P450 2C9 (Homo sapiens) (UniProt P11712)", "sequence (P11712 whole entry, looked up)": "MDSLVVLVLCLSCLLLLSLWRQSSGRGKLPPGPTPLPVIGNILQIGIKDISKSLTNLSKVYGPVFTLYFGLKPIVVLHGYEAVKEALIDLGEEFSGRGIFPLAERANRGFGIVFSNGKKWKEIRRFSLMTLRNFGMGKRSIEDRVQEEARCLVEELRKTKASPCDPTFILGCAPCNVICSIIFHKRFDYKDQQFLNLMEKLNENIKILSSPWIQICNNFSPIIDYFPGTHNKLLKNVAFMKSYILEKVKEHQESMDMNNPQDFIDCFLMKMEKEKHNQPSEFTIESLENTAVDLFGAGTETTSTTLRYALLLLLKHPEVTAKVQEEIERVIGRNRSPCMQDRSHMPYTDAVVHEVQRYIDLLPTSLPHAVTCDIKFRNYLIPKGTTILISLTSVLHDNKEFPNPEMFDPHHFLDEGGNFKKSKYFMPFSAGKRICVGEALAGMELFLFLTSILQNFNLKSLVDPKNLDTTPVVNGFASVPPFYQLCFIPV", "experiment": "blockers of cytochrome P450 2C9 activity – biochemical, luminescence, ADME assay, primary screen (AID 777)", "conditions": "CYP2C9 Supersomes, luciferin-H conversion, at 5 µM, hits give high values", "values": [{"smiles": "O=[N+]([O-])c1ccc(C=Nc2ccc(Cl)cc2Cl)s1", "inhibition": "7.9%"}, {"smiles": "COc1cccc(OCc2cc(/C=N/NC(=O)c3nc(Cl)c(Cl)c(N)c3Cl)ccc2OC)c1", "inhibition": "84% (active)"}, {"smiles": "CCN(CC)C(=O)N1CCN(C(=O)c2ccc(C)cn2)CC1", "inhibition": "-1%"}, {"smiles": "Cc1ccc(S(=O)(=O)N(C)CC(=O)NC2CCCC2)cc1", "inhibition": "-30.3%"}, {"smiles": "Cc1ccc(CNC(=O)C2CC(=O)N(C3CCCCCCC3)C2)cc1", "note": "(stereo not drawn)", "inhibition": "-1.3%"}, {"smiles": "CC(Nc1nc(N2CCCC2)nc2ccccc12)c1ccccc1", "note": "(stereo not drawn)", "inhibition": "11.6%"}, {"smiles": "O=C(C(NS(=O)(=O)c1cccc2nsnc12)c1ccccc1)N1CCN(c2ccccn2)CC1", "note": "(stereo not drawn)", "inhibition": "78.6% (active)"}, {"smiles": "O=C(Cn1c(=O)n(Cc2ccco2)c(=O)c2ccccc21)NCC1CCCO1", "note": "(stereo not drawn)", "inhibition": "57.3% (active)"}, {"smiles": "Cc1cc(=O)oc(C)c1C(=O)Nc1cnc2ccccc2c1", "inhibition": "10.5%"}, {"smiles": "CCCOc1ccc(C2c3c(oc4cc(C)c(C)cc4c3=O)C(=O)N2CCCN2CCOCC2)cc1", "note": "(stereo not drawn)", "inhibition": "90.7% (active)"}, {"smiles": "O=C(O)Cc1ccc(NC(=O)c2cccs2)cc1", "inhibition": "-6.9%"}, {"smiles": "COc1ccccc1NC(=O)c1ccc2nc(N3C(=O)CCC3=O)sc2c1", "inhibition": "-32%"}, {"smiles": "COc1cccc(C2/C(=C(/O)c3ccncc3)C(=O)C(=O)N2CCCN(C)C)c1", "note": "(stereo not drawn)", "inhibition": "-17.5%"}, {"smiles": "CC1CCN(c2oc(-c3ccccc3F)nc2C#N)CC1", "inhibition": "80% (active)"}, {"smiles": "O=C(c1ccccc1)c1cc(-c2ccccn2)c(N2CCOCC2)s1", "inhibition": "25%"}, {"smiles": "O=C(CCCOc1ccccc1)NCc1ccco1", "inhibition": "18.1%"}, {"smiles": "Cc1ccc2c(C(=O)CN3CCCC3)c(C)[nH]c2c1", "inhibition": "49.7%"}, {"smiles": "COc1ccc2nc(SCC(=O)Nc3c(C)cc(C)cc3C)[nH]c2c1", "inhibition": "81.5% (active)"}, {"smiles": "Clc1ccccc1CSc1nnc(-c2ccco2)c(-c2ccco2)n1", "inhibition": "38.8%"}, {"smiles": "COC(CNC(=O)Cn1ncc2ccsc2c1=O)OC", "inhibition": "-15.8%"}, {"smiles": "CCn1c(SCC(=O)Nc2ccc(S(=O)(=O)Nc3onc(C)c3C)cc2)nnc1-c1ccccc1", "inhibition": "18.2%"}, {"smiles": "Cn1ccs/c1=N\\S(=O)(=O)c1ccc(C(C)(C)C)cc1", "inhibition": "67.2% (active)"}, {"smiles": "Cc1cc(C)c2c(-n3cccc3)c(C(=O)NNS(=O)(=O)c3ccc(F)cc3)sc2n1", "inhibition": "98.1% (active)"}, {"smiles": "Cc1nn(-c2ccccn2)c2c1C(c1ccncc1)C1=C(CC(C)(C)CC1=O)N2", "note": "(stereo not drawn)", "inhibition": "79.7% (active)"}, {"smiles": "N/C(=N\\c1nc2ccccc2o1)NC(=O)C(Cc1ccccc1)N1C(=O)c2ccccc2C1=O", "note": "(stereo not drawn)", "inhibition": "89.2% (active)"}, {"smiles": "Cc1ccccc1N1CC(c2nc3ccccc3[nH]2)CC1=O", "note": "(stereo not drawn)", "inhibition": "29.8%"}, {"smiles": "Cc1cc(OCCOc2cccc3cccnc23)c(C)cc1Cl", "inhibition": "-170%"}, {"smiles": "CCCCN(CC)CCCNC(=O)CS(=O)(=O)Cc1nc(-c2cccc(OC)c2)oc1C", "inhibition": "-5.6%"}, {"smiles": "COc1ccc(C(=O)N(CCN2CCOCC2)CC(=O)NC2CCCC2)cc1OC", "inhibition": "-13.4%"}, {"smiles": "Cc1onc(-c2ccccc2Cl)c1C(=O)NCCn1ccc2ccccc21", "inhibition": "54.6% (active)"}, {"smiles": "c1ccc(CSc2ncnc3c2sc2nc(N4CCOCC4)c4c(c23)CCCC4)cc1", "inhibition": "10.4%"}, {"smiles": "CCCc1cc(-c2n[nH]c(=S)n2Cc2ccccc2)cs1", "inhibition": "38.6%"}, {"smiles": "Cc1c(C(=O)NCC2CCCO2)sc2nc(-c3ccccc3)cn12", "note": "(stereo not drawn)", "inhibition": "28.3%"}, {"smiles": "COc1ccccc1NC(=O)/C=C/C(N)=O", "inhibition": "-19.3%"}, {"smiles": "O=C(O)CC(Cn1cnnn1)c1ccccc1", "note": "(stereo not drawn)", "inhibition": "-8.1%"}, {"smiles": "Cc1cccc(C)c1NC(=O)CCS(=O)(=O)c1cccc2nsnc12", "inhibition": "-1%"}, {"smiles": "COc1ccc(N2C(=O)CN=C2Nc2cccc(C)c2C)cc1OC", "inhibition": "10.9%"}, {"smiles": "Cc1ccnc(SCCn2c(Br)nc3c2c(=O)[nH]c(=O)n3C)n1", "inhibition": "-6.9%"}, {"smiles": "COc1cccc(N2CCN(C(=O)Nc3ccc4c(c3)NC(=O)CO4)CC2)c1", "inhibition": "13%"}, {"smiles": "O=c1c2ccccc2nnn1CSc1nnnn1-c1ccccc1", "inhibition": "-35.7%"}, {"smiles": "O=c1cccc(-c2ccc(Br)cc2)o1", "inhibition": "-19.8%"}, {"smiles": "Cn1c(CCN2CCCCCC2)nc2cc(NC(=O)Nc3ccccc3)ccc21", "inhibition": "-0.2%"}, {"smiles": "Cc1ccc(Oc2nc3ccccc3n3c(C)nnc23)cc1", "inhibition": "13.5%"}, {"smiles": "O=C(c1cccc(N2CCCC2=O)c1)N1CCOCC1", "inhibition": "5.6%"}, {"smiles": "CN(C)c1cc(N)c2ccccc2n1", "note": "(tested in a mixture with another compound)", "inhibition": "-21.6%"}, {"smiles": "O=c1[nH]c(=O)n(Cc2ccco2)c2c1C(C(F)(F)F)(C(F)(F)F)N=C(c1ccco1)N2", "inhibition": "1.8%"}, {"smiles": "CN1CCN(S(=O)(=O)c2ccc(NC(=O)c3ccco3)cc2)CC1", "inhibition": "-13.5%"}, {"smiles": "CNC(=O)c1c(NC(NC(=O)c2ccco2)C(=O)c2ccc(Cl)cc2)sc2c1CCCC2", "note": "(stereo not drawn)", "inhibition": "46.5%"}]}]}
